Screens deposited in PubChem BioAssay by several laboratories.
Myeloid diff MLP: compounds promoting myeloid differentiation; calls only at 10 µM; AID 624256; 1% of 360,000 active; ER-HoxA9 myeloid progenitors, lysozyme-GFP differentiation, flow cytometry;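 active = normalized GFP-positive differentiation at or above the plate's own cutoff, the solvent-only control mean plus 3 SD; inconclusive = no clear call, values can overlap the other calls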;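 also: cells exposed to compound for four days before flow analysis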
NR3A LBD binder: modulates the human NR3A ligand-binding domain; AID 1259313; Tm shift relative to glycine control, % at 25 µM; NR3A LBD differential scanning fluorimetry, Tm shift; 0% = protein alone, 100% = glycine-bound protein; 2.5% of 340,000 active;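 active = melting temperature shift of at least 10% of the positive control shift, at one fixed dose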
MPTP inh: permeability transition pore inhibition. isolated mouse mitochondria, Ca2+ swelling absorbance, 30 min. 1.4% of 360,000 active. inhibition, % at 10 µM;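 active = inhibition of 50% or more, scaled per plate between neutral and stimulator controls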;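 also: 0% = DMSO wells given calcium and 100% = 1 mM EGTA wells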
rCAG RNA binder: r(CAG) repeat RNA binding. TO-PRO-1 dye displacement fluorescence. inhibition, % at 3 µM. 1.3% of 370,000 active;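 active = inhibition above the plate cutoff, the mean of all test compounds on that plate plus 3 SD, cut at about 35% in these data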;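 also: 0% = DMSO alone and 100% = 100 µM mitoxantrone as full dye displacement; higher means more dye released from RNA so lower well fluorescence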
FAS TE block: FAS thioesterase (human) inhibition; inhibition, % at 15 µM; recombinant FAS-TE, OMFH fluorogenic substrate, fluorescence endpoint; P49327; 0.67% of 360,000 active;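 active = compounds whose normalised, plate-corrected inhibition of enzyme fluorescence in the single-dose primary screen is 50% or more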;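 also: 0% = DMSO with enzyme and 100% = substrate without enzyme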
MPTP counter: Rhodamine 123 counter-screen of mitochondrial pore hits; inhibition, % at 10 µM; isolated mitochondria, membrane potential, Rhodamine 123 fluorescence; 78% of 5,000 active; shares compounds with MPTP inh; in the data active = inhibition above about 22%;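 also: 0% = DMSO vehicle and 100% = positive control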
MPTP swell DR: dose response confirmation of mitochondrial permeability transition pore inhibitors; shares compounds with MPTP inh; isolated mitochondria swelling, absorbance; IC50, µM; 58% of 780 active; in the data active = IC50 below about 20 µM
MPTP cs DR: MPTP inhibitor counter-screen activity, dose response | isolated mitochondria counterscreen, fluorescence read-out | 49% of 780 active | IC50, µM | shares compounds with MPTP inh; in the data active = IC50 below about 80 µM
* marks the source's active call; other numbers are inactive results; i = inactive; ? = inconclusive; / = no result shown. In the library only some 5.7% were active in any assay of this set; here they are far more common.

SMILES	Myeloid diff MLP	NR3A LBD binder	MPTP inh	rCAG RNA binder	FAS TE block	MPTP counter	others
CC(=O)c1c(C)[nH]c(C(=O)CSc2ccc(F)cc2)c1C	i	1	90*	1	5	84*
Cn1cc(CNCc2ccc(OC(F)(F)F)cc2)c(-c2ccc3c(c2)OCCO3)n1	i	-1	102*	-9	5	96*
C[C@@H]1CN([C@H](C)CO)C(=O)CCCn2nncc2CO[C@@H]1CN(C)C(=O)Nc1ccccc1	/	/	/	3	/	/
O=C(Nc1cccc(Cl)c1)c1ccc(F)c(S(=O)(=O)NCc2ccc3c(c2)OCO3)c1	i	13*	51*	8	14	66*
COc1cc(-c2nc(-c3ccccc3)c(-c3ccc(F)cc3)[nH]2)cc2c1OCO2	i	9	89*	8	24	63*
O=C(Nc1ccc(Oc2ncnc3cc(Cl)ccc23)nc1)c1ccc(F)cc1	/	6	/	/	/	/
CC(C)CNC(=O)OCc1cn(Cc2ccccc2F)nn1	/	/	/	-1	/	/
O=C(N/N=C/c1ccc([N+](=O)[O-])s1)c1ccccc1Br	i	-1	0	1	-4	/
COc1ccc(C(=O)Nc2ccc(C(=O)c3ccccc3)cc2)cc1	i	6	62*	2	4	41*
O=[N+]([O-])c1nn(-c2ccc3c(c2)OCCO3)n(O)c1=NCCCO	i	2	-1	1	2	/
Cc1cccc(C)c1NC(=O)CNC(=O)C1CCCN(C(=O)c2ccc(Cl)cc2)C1 (centres undefined)	i	0	0	-3	-6	/
COc1ccccc1CC(=O)Nc1ccc([N+](=O)[O-])cc1O	i	-13	54*	4	-5	82*
CSCCC(NC(=O)COc1ccccc1)C(=O)N1CCCCCC1 (centres undefined)	i	-1	-2	-1	6	/
O=C(NCCc1ccccn1)c1nc(Cn2ccc([N+](=O)[O-])n2)no1	i	-1	-3	-1	-3	/
COC(=O)C1=C(C)N(Cc2ccc(Br)cc2)C(=S)NC1c1cccc(OC)c1 (centres undefined)	/	/	/	4	/	/
O=C(CC1SC(=Nc2ccccc2)N(CCCO)C1=O)Nc1ccc(Cl)cc1 (centres undefined)	i	-7	1	/	20	/
CCc1ccc(C2C(C#N)=C(N)OC3=C2C(=O)CCC3)s1 (centres undefined)	i	-1	0	-2	-4	/
O=C1C(=C(c2ccccc2)N2CCOCC2)Cc2ccccc21	i	/	1	-1	0	/
CCOC(=O)c1sc(NC(=O)c2cccc(S(=O)(=O)N(CC)CC)c2)cc1C	i	3	51*	1	-1	11	MPTP swell DR=>100;MPTP cs DR=<2.5*
Cc1ccc(NC(=S)/C(C#N)=C2/Nc3ccccc3S2)cc1	i	/	65*	92*	17	39*
CC(C)(C)c1ccc(S(=O)(=O)N2CCC(O)(c3ccc(Cl)cc3)CC2)cc1	i	0	84*	-1	41	92*
Cc1sc(NC(=O)C2=COCCO2)nc1-c1ccc(F)cc1	i	0	0	-2	-1	/
Cc1ccc(-n2nnnc2-c2cccs2)cc1[N+](=O)[O-]	i	1	3	-2	0	/
O=C(COC(=O)COc1ccccc1)Nc1ncc([N+](=O)[O-])s1	i	1	-2	34	-2	/
Cc1ccc(SCCNC(=S)Nc2ccc(C)c(C)c2)cc1	i	7	72*	-4	24	91*
SMILES	Myeloid diff MLP	NR3A LBD binder	MPTP inh	rCAG RNA binder	FAS TE block	MPTP counter	others
CCn1c(SCC(=O)NC(=O)NCc2ccco2)nc2sc(C)c(C)c2c1=O	i	0	-2	17	1	/
c1ccc2c(c1)CCN(c1ncnc3c1[nH]c1ccccc13)C2	i	-5	99*	7	9	101*
Cc1ccc(C(=O)Nc2nc(=O)n(C(=O)CC(C)C)s2)cc1	/	-18	58*	20	-5	78*
COCCCN(C(=S)Nc1ccc(C)cc1Cl)C(C)c1ccncc1 (centres undefined)	i	-2	0	-3	-15	/
O=C(Nc1ccc(Cl)cc1)NC1CCCCC1Cc1ccco1 (centres undefined)	i	5	105*	3	20	83*
O=C(CC[C@H]1O[C@@H](n2ccc(=O)[nH]c2=O)[C@H](O)[C@@H]1O)N[C@@H](Cc1ccccc1)C(=O)NCc1ccccc1	i	/	-1	3	-12	/
CC(C)Cn1c(N)c(C(=O)COC(=O)CC23CC4CC(CC(C4)C2)C3)c(=O)n(C)c1=O	i	2	81*	5	22	116*
CC1CCc2nc3sc4c(c3c(N)c2C1)CCCC4 (centres undefined)	i	-9	88*	9	4	81*
CC[C@@]1(c2ccccc2)C(=O)N(C(=O)OC)N1C(=O)OC	i	2	-1	-2	33	/
COc1cccc(/C=C2/C(=O)NN(c3ccc(F)cc3)C2=O)c1	i	-2	1	10	-3	/
CC1(C)CC(c2nc(-c3ccc(Cl)cc3)cs2)CCS1 (centres undefined)	i	3	78*	-1	27	0	MPTP swell DR=>100;MPTP cs DR=58*
CCOc1ccc(NS(=O)(=O)c2cc(NC(=O)c3ccc(C)cc3)ccc2Cl)cc1	?	15*	90*	18	43	56*
COc1ccc(C(=O)c2oc3ccc(OC)cc3c2N)cc1	i	0	0	5	13	/
O=S(=O)(Nc1nc2ccccc2nc1Nc1ccc2c(c1)OCO2)c1ccc(F)cc1	i	-7	51*	7	-3	4	MPTP swell DR=4.1*;MPTP cs DR=<2.5*
CCN(CC)S(=O)(=O)c1cccc(C(=O)N[C@H](C(=O)Nc2nc3ccc(F)cc3s2)C(C)C)c1	i	-3	55*	1	8	72*
Cc1cccc(NC(=S)NCCC(c2ccccc2)c2ccccc2)c1	i	10	87*	4	29	100*
CC(=O)c1cccc(NC(=S)NC2CCCCCCC2)c1	?	-6	50*	3	14	99*
CCc1nnc(NC(=O)c2cc(S(=O)(=O)N(C)c3ccc(OC)cc3)ccc2Cl)s1	i	1	0	9	0	/
c1ccc2c(CCNc3ncnc4nc[nH]c34)cccc2c1	i	-2	64*	1	-45	33*
CCc1ccc(C2C(C#N)=C(N)SC(N)=C2C#N)cc1	i	1	74*	17	-68	82*
CSc1ccccc1C(=O)NC1CCCCC1	i	0	-1	-4	-1	/
CCCOC(c1ccccc1)(c1ccc(C(F)(F)F)cc1)C(Oc1nc(C)cc(C)n1)C(=O)O (centres undefined)	i	1	2	30	6	/
CC(Cc1cccs1)NC(=O)Nc1ccc(Cl)c(Cl)c1 (centres undefined)	i	8	96*	8	35	94*
CN(C)S(=O)(=O)c1cc(NC(=O)CSc2nn(-c3ccc(Cl)cc3)c(=S)s2)ccc1Cl	i	16*	70*	20	39	81*
O=C(COc1ccc(Cl)cc1)Nc1ncc([N+](=O)[O-])s1	i	-4	95*	19	10	103*
